Experimental data published in the supplement of paper PMC6992640.

System: WHIM30 (cells of a triple-negative basal-like breast cancer xenograft)
Experiment: cell viability of combination (% of vehicle); higher = less cytotoxic
Conditions: 1 µM; 72 h; partner dose: 10 nM
Experimental: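 PDX cells were treated for 72 h with each drug at 1 µM plus carfilzomib (10 nM; 100 nM for WHIM2). Luciferase viability is expressed as percent of vehicle.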

SMILES | cell viability of combination
COc1cc(Nc2ncc(F)c(Nc3ccc4c(n3)N(COP(=O)(O)O)C(=O)C(C)(C)O4)n2)cc(OC)c1OC [Fostamatinib (R788)] + CC(C)C[C@H](NC(=O)[C@H](CCc1ccccc1)NC(=O)CN1CCOCC1)C(=O)N[C@@H](Cc1ccccc1)C(=O)N[C@@H](CC(C)C)C(=O)[C@@]1(C)CO1 [Carfilzomib] | 16.9
CCOC(=O)C1=C(COCCN)NC(C)=C(C(=O)OC)C1c1ccccc1Cl.O=S(=O)(O)c1ccccc1 (stereo not given) [Amlodipine Besylate] + CC(C)C[C@H](NC(=O)[C@H](CCc1ccccc1)NC(=O)CN1CCOCC1)C(=O)N[C@@H](Cc1ccccc1)C(=O)N[C@@H](CC(C)C)C(=O)[C@@]1(C)CO1 [Carfilzomib] | 16.5
O=C(C=Cn1cnc(-c2cc(C(F)(F)F)cc(C(F)(F)F)c2)n1)NNc1cnccn1 + CC(C)C[C@H](NC(=O)[C@H](CCc1ccccc1)NC(=O)CN1CCOCC1)C(=O)N[C@@H](Cc1ccccc1)C(=O)N[C@@H](CC(C)C)C(=O)[C@@]1(C)CO1 [Carfilzomib] | 5.58
Clc1ccc(C(Cn2ccnc2)OCc2c(Cl)cccc2Cl)c(Cl)c1.O=[N+]([O-])O (stereo not given) [Isoconazole nitrate] + CC(C)C[C@H](NC(=O)[C@H](CCc1ccccc1)NC(=O)CN1CCOCC1)C(=O)N[C@@H](Cc1ccccc1)C(=O)N[C@@H](CC(C)C)C(=O)[C@@]1(C)CO1 [Carfilzomib] | 16.4
CN(C(=O)CN(CCO)CC(=O)N(C)C(C)(C)Cc1ccccc1)C(C)(C)Cc1ccccc1 [Oxethazaine] + CC(C)C[C@H](NC(=O)[C@H](CCc1ccccc1)NC(=O)CN1CCOCC1)C(=O)N[C@@H](Cc1ccccc1)C(=O)N[C@@H](CC(C)C)C(=O)[C@@]1(C)CO1 [Carfilzomib] | 20.8
CNCCC(Oc1cccc2ccccc12)c1cccs1.Cl (stereo not given) [Duloxetine HCl] + CC(C)C[C@H](NC(=O)[C@H](CCc1ccccc1)NC(=O)CN1CCOCC1)C(=O)N[C@@H](Cc1ccccc1)C(=O)N[C@@H](CC(C)C)C(=O)[C@@]1(C)CO1 [Carfilzomib] | 16.1
Clc1ccc(COC(Cn2ccnc2)c2ccc(Cl)cc2Cl)c(Cl)c1.O=[N+]([O-])O (stereo not given) [Miconazole Nitrate] + CC(C)C[C@H](NC(=O)[C@H](CCc1ccccc1)NC(=O)CN1CCOCC1)C(=O)N[C@@H](Cc1ccccc1)C(=O)N[C@@H](CC(C)C)C(=O)[C@@]1(C)CO1 [Carfilzomib] | 14
CC(C)Nc1cc(-c2c[nH]c(C(=O)NC(CO)c3cccc(Cl)c3)c2)c(Cl)cn1 (stereo not given) + CC(C)C[C@H](NC(=O)[C@H](CCc1ccccc1)NC(=O)CN1CCOCC1)C(=O)N[C@@H](Cc1ccccc1)C(=O)N[C@@H](CC(C)C)C(=O)[C@@]1(C)CO1 [Carfilzomib] | 21.7
CN(C)c1ccc(C(=C2C=CC(=[N+](C)C)C=C2)c2ccc(N(C)C)cc2)cc1.[Cl-] [Crystal Violet] + CC(C)C[C@H](NC(=O)[C@H](CCc1ccccc1)NC(=O)CN1CCOCC1)C(=O)N[C@@H](Cc1ccccc1)C(=O)N[C@@H](CC(C)C)C(=O)[C@@]1(C)CO1 [Carfilzomib] | 6
CN(C)CC=CC(=O)Nc1cc2c(Nc3ccc(F)c(Cl)c3)ncnc2cc1OC1CCOC1.O=C(O)C=CC(=O)O.O=C(O)C=CC(=O)O (stereo not given) [Afatinib dimaleate] + CC(C)C[C@H](NC(=O)[C@H](CCc1ccccc1)NC(=O)CN1CCOCC1)C(=O)N[C@@H](Cc1ccccc1)C(=O)N[C@@H](CC(C)C)C(=O)[C@@]1(C)CO1 [Carfilzomib] | 12.9
CC1CC(=O)NN=C1c1ccc(NN=C(C#N)C#N)cc1 (stereo not given) [Levosimendan] + CC(C)C[C@H](NC(=O)[C@H](CCc1ccccc1)NC(=O)CN1CCOCC1)C(=O)N[C@@H](Cc1ccccc1)C(=O)N[C@@H](CC(C)C)C(=O)[C@@]1(C)CO1 [Carfilzomib] | 21.5
CC(CCC(=O)O)C1CCC2C3CCC4CC(O)CCC4(C)C3CCC12C (stereo not given) [Lithocholic Acid] + CC(C)C[C@H](NC(=O)[C@H](CCc1ccccc1)NC(=O)CN1CCOCC1)C(=O)N[C@@H](Cc1ccccc1)C(=O)N[C@@H](CC(C)C)C(=O)[C@@]1(C)CO1 [Carfilzomib] | 21.6
CNCCCC12CCC(c3ccccc31)c1ccccc12.Cl [Maprotiline HCl] + CC(C)C[C@H](NC(=O)[C@H](CCc1ccccc1)NC(=O)CN1CCOCC1)C(=O)N[C@@H](Cc1ccccc1)C(=O)N[C@@H](CC(C)C)C(=O)[C@@]1(C)CO1 [Carfilzomib] | 16
Cl.OC(c1cc(C(F)(F)F)nc2c(C(F)(F)F)cccc12)C1CCCCN1 (stereo not given) [Mefloquine hydrochloride] + CC(C)C[C@H](NC(=O)[C@H](CCc1ccccc1)NC(=O)CN1CCOCC1)C(=O)N[C@@H](Cc1ccccc1)C(=O)N[C@@H](CC(C)C)C(=O)[C@@]1(C)CO1 [Carfilzomib] | 20.3
CCCCCCCCCCCC1=C(O)C(=O)C=C(O)C1=O [Embelin] + CC(C)C[C@H](NC(=O)[C@H](CCc1ccccc1)NC(=O)CN1CCOCC1)C(=O)N[C@@H](Cc1ccccc1)C(=O)N[C@@H](CC(C)C)C(=O)[C@@]1(C)CO1 [Carfilzomib] | 17.7
COc1cccc2c1C(=O)c1c(O)c3c(c(O)c1C2=O)CC(O)(C(=O)CO)CC3OC1CC(N)C(O)C(C)O1 (stereo not given) [Doxorubicin] + CC(C)C[C@H](NC(=O)[C@H](CCc1ccccc1)NC(=O)CN1CCOCC1)C(=O)N[C@@H](Cc1ccccc1)C(=O)N[C@@H](CC(C)C)C(=O)[C@@]1(C)CO1 [Carfilzomib] | 8.32
CCOc1cc2ncc(C#N)c(Nc3ccc(OCc4ccccn4)c(Cl)c3)c2cc1NC(=O)C=CCN(C)C [Neratinib (HKI-272)] + CC(C)C[C@H](NC(=O)[C@H](CCc1ccccc1)NC(=O)CN1CCOCC1)C(=O)N[C@@H](Cc1ccccc1)C(=O)N[C@@H](CC(C)C)C(=O)[C@@]1(C)CO1 [Carfilzomib] | 17.5
COC(=O)c1ccc2c(c1)NC(=O)C2=C(Nc1ccc(N(C)C(=O)CN2CCN(C)CC2)cc1)c1ccccc1 [Nintedanib (BIBF 1120)] + CC(C)C[C@H](NC(=O)[C@H](CCc1ccccc1)NC(=O)CN1CCOCC1)C(=O)N[C@@H](Cc1ccccc1)C(=O)N[C@@H](CC(C)C)C(=O)[C@@]1(C)CO1 [Carfilzomib] | 24.9
Clc1ccc(COC(Cn2ccnc2)c2ccc(Cl)cc2Cl)cc1.O=[N+]([O-])O (stereo not given) [Econazole nitrate] + CC(C)C[C@H](NC(=O)[C@H](CCc1ccccc1)NC(=O)CN1CCOCC1)C(=O)N[C@@H](Cc1ccccc1)C(=O)N[C@@H](CC(C)C)C(=O)[C@@]1(C)CO1 [Carfilzomib] | 17.7
Cl.Nc1ccn(C2OC(CO)C(O)C2O)c(=O)n1 (stereo not given) [Cytarabine hydrochloride] + CC(C)C[C@H](NC(=O)[C@H](CCc1ccccc1)NC(=O)CN1CCOCC1)C(=O)N[C@@H](Cc1ccccc1)C(=O)N[C@@H](CC(C)C)C(=O)[C@@]1(C)CO1 [Carfilzomib] | 18.8
